GPT2 inh: blocks human glutamate pyruvate transaminase 2; Potency, µM (titrated, usually from 57.7 µM), most hits filed as inhibitors; actives 0.25% (n = 100,000); Recombinant GPT2, coupled pyruvate oxidase/HRP Amplex Red fluorescence; note: nearly all actives have a fitted effect of over 60% in size
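Inhibition is scored from Amplex Red fluorescence generated when pyruvate oxidase and HRP act on pyruvate released by GPT2. Reactions contain 10ng/uL enzyme, 250uM a-KG and 2mM L-alanine and run 30 min at room temperature.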
FLuc inh: Photinus pyralis luciferase inhibition. Potency, µM (top dose mostly 115 µM), usual class: inhibitors. actives 2.5% (n = 76,000). AID 1347043. P08659. purified P. pyralis luciferase, luminescence, biochemical; note: nearly all actives have a fitted effect of over 65% in size
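Purified P. pyralis luciferase (10nM final) in 50mM Tris acetate pH 7.5, 10mM Mg acetate, 0.01% Tween-20, 0.05% BSA with 10uM D-luciferin and 10uM ATP. Compounds titrated qHTS. Luminescence imaged on CCD.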
hNpr1 antagonist: antagonists of human natriuretic peptide receptor Npr1. P16066. HEK293 hNpr1 GloSensor cGMP, ANP-stimulated luminescence. Potency, µM (series often up to 46.3 µM), hits mostly inhibitors. actives 1.6% (n = 76,000). AID 1347048; calls by dose curve; note: nearly all actives have a fitted effect of over 60% in size
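Compound pre-incubated 30 min at room temperature on GloSensor-loaded HEK293 cells stably carrying hNpr1 and the pGS-40F cGMP biosensor. Stimulation uses hNppA at 0.1 nM final; luminescence is taken at baseline and 20 min post-agonist.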
HEK cytotox: kills HEK 293 cells; HEK 293 viability, ATP luminescence (CellTiter-Glo), 48-72 h; Potency, µM (doses to about 115 µM), usual class: inhibitors; actives 6.6% (n = 94,000); note: nearly all actives have a fitted effect of over 60% in size
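Cytotoxicity was scored by loss of ATP-coupled luminescence (CellTiter-Glo) in HEK 293 cells. Compound treatment ran 48 or 72 hr at 37 degree Celsius, 5% CO2, 95% humidity.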
3T3 cytotox: NIH 3T3 cell cytotoxicity; actives 4.3% (n = 94,000); NIH 3T3 viability, CellTiter-Glo ATP luminescence, 48-72 h; Potency, µM (doses to about 96.7 µM), usual class: inhibitors; note: nearly all actives have a fitted effect of over 55% in size
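NIH 3T3 cells at 400 cells/well received 23 nL of compound by pintool and were incubated 48 or 72 h at 37 °C. Viability was read as ATP-coupled CellTiter-Glo luminescence.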
Each line names hits and unclear results; the compound was inactive in the other large screens. In the library only some 10% were active in any assay of this set; here they are far more common. Unless noted, calls come from the whole dose curve; as a rule, active = well fitted curve in the direction sought with a large enough effect; inconclusive = small, poorly fitted or top-dose-only effect, or another doubt; inactive = no such curve, though single readings can be large; an effect the other way counts as inactive or inconclusive.

CN1c2cc(C(=O)Nc3ccc(Oc4ccccc4)cc3)ccc2C(=O)N2CCCCC21 (centres undefined)	FLuc inh 50.1µM, hNpr1 antagonist inconclusive, HEK cytotox inconclusive, 3T3 cytotox inconclusive
O=C1Nc2ccc(-c3ccc(F)cc3F)cc2C(=O)N2CC[C@H](NC(=O)N3CCOCC3)[C@@H]12	FLuc inh inconclusive
Cc1ccccc1C(=O)N1CCc2nc(-c3ccccc3)nc(-c3ccc(Cl)cc3)c2C1	HEK cytotox inconclusive, 3T3 cytotox inconclusive
Cc1cc(C)cc(C(=O)N2CCN(c3cc(-c4ccc(Cl)cc4)[nH]n3)CC2)c1	hNpr1 antagonist inconclusive, HEK cytotox 39.8µM, 3T3 cytotox 39.8µM
COc1ccc(C(=O)N2CCC3(CC2)C(=NC2CCCCC2)NC(=O)N3c2cccc(OC)c2)cc1	GPT2 inh inconclusive, 3T3 cytotox 28µM (no result: FLuc inh, hNpr1 antagonist)
Cc1cc2nc(CO[C@H]3CN(Cc4ccc(S(C)(=O)=O)cc4)C[C@H]3F)[nH]c2cc1C	FLuc inh 56µM, HEK cytotox inconclusive
COc1ccccc1CN1CC[C@@H]2CN(S(C)(=O)=O)[C@@H]2C1	none
O=C(Cn1ccn2nc(-c3ccccc3)c(CO)c2c1=O)Nc1ccccc1F	none
O=C(NCC1CCN(c2cc(-c3ccc(Cl)cc3)[nH]n2)CC1)c1cc(C2CC2)[nH]n1	GPT2 inh inconclusive, FLuc inh inconclusive, hNpr1 antagonist inconclusive, HEK cytotox inconclusive, 3T3 cytotox 35.5µM
CNC(=O)CNC(=O)c1cccc(-c2ccc(C(F)(F)F)cc2)c1	HEK cytotox inconclusive, 3T3 cytotox inconclusive (no result: FLuc inh, hNpr1 antagonist)
CN(C)Cc1cn([C@H]2CO[C@H]3[C@@H]2OC[C@H]3OC(=O)Nc2ccc(C(C)(C)C)cc2)nn1	FLuc inh 71µM, HEK cytotox inconclusive, 3T3 cytotox inconclusive
COc1ccc(Nc2ccnc(N3CCC(N[S+](=O)([O-])c4c(C)noc4C)CC3)n2)cc1	HEK cytotox 44.7µM, 3T3 cytotox 39.8µM (no result: FLuc inh, hNpr1 antagonist)
COC[C@@H]1OC[C@@]2(C)C3CC[C@@H](O)[C@@H](CC(=O)NCc4ccc(F)cc4)[C@]3(C)CC[C@H]2O1 (some centres undefined)	none
O=C(NC1CCCN(c2cc(-c3ccc(F)cc3)[nH]n2)C1)c1cccc(F)c1 (centres undefined)	HEK cytotox 32µM, 3T3 cytotox inconclusive
COc1ccccc1CC(=O)N1CCC(n2cc(-c3nc(-c4ccccc4)no3)nn2)CC1	none
Cn1cc(CN2CC[C@H](c3nc4ccccc4[nH]3)C2)c2ccccc21	HEK cytotox 50.1µM, 3T3 cytotox inconclusive
COc1ccc(NC(=O)C2(C)CCCc3cnc(Nc4cccnc4)nc32)cc1 (centres undefined)	3T3 cytotox 35µM
O=C(NCc1ccccc1)C1CCCN(Cc2cccc(-c3cccs3)c2)C1 (centres undefined)	HEK cytotox inconclusive, 3T3 cytotox 31.6µM (no result: GPT2 inh, FLuc inh, hNpr1 antagonist)
COc1ccccc1-c1cccc(C(=O)N2CCN(C(=O)c3cccc(Cl)c3)CC2)c1	HEK cytotox 39.8µM, 3T3 cytotox inconclusive (no result: FLuc inh, hNpr1 antagonist)
Cc1ccc2c(n1)N(C)[C@H](CO)CCN(Cc1ccc(F)c(F)c1)C2	HEK cytotox inconclusive
O=C(c1ccc(Cl)nc1)N1CCC2(C1)C(=O)N(CCc1ccccc1)c1ccccc12 (centres undefined)	HEK cytotox inconclusive, 3T3 cytotox inconclusive
CCCS(=O)(=O)NC[C@@H]1C=C(C)[C@H](Cc2nnc(-c3ccccc3F)o2)C[C@H]1C(C)C	HEK cytotox 22.4µM, 3T3 cytotox 25.1µM
COc1ccccc1Nc1ccnc(N2CCC(C(=O)NC3CCCC3)CC2)n1	HEK cytotox inconclusive, 3T3 cytotox inconclusive (no result: FLuc inh, hNpr1 antagonist)
COc1cc(F)ccc1-c1cnc2n[nH]c(-c3ccc4c(c3)OCO4)c2n1	HEK cytotox inconclusive, 3T3 cytotox 25µM
O=C(c1cccc(Cl)c1)N1CCN(Cc2ccccc2-c2ccccc2F)CC1	HEK cytotox inconclusive, 3T3 cytotox 44.7µM (no result: FLuc inh, hNpr1 antagonist)
c1cc(-c2noc([C@@H]3Cc4nc[nH]c4CN3CC3CCCCC3)n2)ccn1	HEK cytotox inconclusive, 3T3 cytotox 79µM
c1cncc(COC2CCN(c3ncncn3)CC2)c1	none
C[N+](C)([O-])CCNc1ccc(NCC[N+](C)(C)[O-])c2c1C(=O)c1c(O)ccc(O)c1C2=O	none (no result: FLuc inh, hNpr1 antagonist, HEK cytotox, 3T3 cytotox)
O=C(NC1CCCCC1)N1CCCC(c2nn[nH]n2)C1 (centres undefined)	none
CC(C)CNC(=O)c1csc(-c2cccc(OC(C)C)c2)n1	HEK cytotox 39.8µM, 3T3 cytotox inconclusive
COc1cccc(C(=O)N2CCN(C(=O)c3cccc(-c4ccccn4)c3)CC2)c1	HEK cytotox inconclusive (no result: FLuc inh, hNpr1 antagonist)
